From PubChem BioAssay come the findings set out here.

Test [1] is described as follows: inhibitors of TNFa-induced NFkB p65 translocation, primary screen, imaging, HUVEC, MLSMR starter and 10KST1 sets (AID 438;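 active = inhibition above 20% together with a positive visual image hit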;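 also: compound added about 3h40 before a 20 min TNFalpha stimulation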;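 as to inhibition: signal is the nuclear over cytoplasmic p65 intensity ratio per well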). Particulars: HUVEC TNFa-induced p65 nuclear translocation; cell count: measured here: nuclei count (cytotoxicity indicator), at 2.08 µM; inhibition: at 2 µM, stronger effect = higher value, 0% TNFa-plus-vehicle, 100% no-TNFa wells.
Test [2] can be described thus: reduction of polyQ htt aggregates in cells – imaging, exon1htt(103Q)mCFP cells, high-content imaging, primary screen (AID 483;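 active = visual image review flags a hit and inhibition of aggregation exceeds 20%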;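 also: compound exposure lasted 3 days before fixation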;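 as to nuclei count: percent of the per-plate median nuclei count of sample wells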). To be noted: exon1htt(103Q)mCFP cell line, aggregate imaging, at 2 µM; inhibition of aggregation: stronger effect = higher value; nuclei count: measured here: cell count, toxicity.
Test [3] in a line: endothelial E-selectin expression blockers – imaging, HUVEC, immunofluorescence, MLSMR starter and 10KST1 sets, primary screen (AID 487;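 active = visually confirmed hit in the image check and inhibition above 20%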;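 as to inhibition: signal is fraction of cell area covered by stained E-selectin grains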;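 as to nuclei count: 100% = median nuclei count of all wells on the same plate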). To be noted: HUVEC TNFalpha-induced E-selectin immunofluorescence imaging, at 2 µM; inhibition: stronger effect = higher value; nuclei count: measured here: cell number, toxicity.
The target in test [4] is Voltage-gated potassium channel subunit beta-2 (Rattus norvegicus) (UniProt P62483). Description: inhibitors of rat Kvbeta2 reductase activity – biochemical, NADPH fluorescence, primary screen (AID 622).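 Also: slope of raw intensity against log time taken from 70 to 1610 s.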 Particulars: recombinant KvBeta, 4-cyanobenzaldehyde reduction, at 10 µM, stronger effect = higher value.
Sequence of Voltage-gated potassium channel subunit beta-2 (Rattus norvegicus) (P62483 whole entry, looked up): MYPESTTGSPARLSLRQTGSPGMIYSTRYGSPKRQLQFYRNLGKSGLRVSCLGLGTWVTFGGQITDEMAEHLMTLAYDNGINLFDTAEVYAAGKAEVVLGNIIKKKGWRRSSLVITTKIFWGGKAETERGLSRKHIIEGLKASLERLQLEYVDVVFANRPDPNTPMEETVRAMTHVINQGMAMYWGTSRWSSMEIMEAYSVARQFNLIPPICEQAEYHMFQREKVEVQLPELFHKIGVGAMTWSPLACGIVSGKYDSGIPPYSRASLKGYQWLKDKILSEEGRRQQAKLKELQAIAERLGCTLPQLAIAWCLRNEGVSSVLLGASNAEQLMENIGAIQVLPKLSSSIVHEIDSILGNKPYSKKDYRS
Test [5] has the same target. In words: enhancers of rat Kvbeta2 NADPH turnover – biochemical, NADPH fluorescence, primary screen (AID 623;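 active = NADPH fluorescence slope more negative than the mean of all samples by about 3 SD, 99.7% confidence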;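 also: fluorescence intensity change per second fitted from 20 to 320 s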). Particulars: Recombinant KvBeta, NADPH fluorescence decrease slope, 10 min; at 10 µM; stronger effect = lower value.
Test [6] concerns the target Alpha-2C adrenergic receptor (Homo sapiens) (UniProt P18825). Description: compounds altering alpha2C-coupled GIRK flux – cell-based, HEK293 alpha2C/GIRK1/2, thallium flux, primary screen (AID 624;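 active = fluorescence slope after compound addition differing from the mean of all screened samples at 99.7% confidence, in either direction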;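 also: slope of fluorescence ratio to pre-addition baseline per second over 15 to 24 s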). Particulars: thallium flux BTC fluorescence, at 10 µM, actives lie on both sides.
The nature of test [7]: blockers of RIG-like receptor reporter activation – cell-based, Sendai virus stimulus, luciferase, 10K MLSCN set, TLR/RLR signaling modifier project, primary screen (AID 602276;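 active = inhibition at or above 50% at 10 µM; inactive = inhibition below 50%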;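 also: firefly luciferase from ISG56 promoter only with Renilla not read in this screen; 0% = Sendai virus plus DMSO and 100% = medium plus DMSO without virus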). To be noted: HEK293 RL24 IRF3 luciferase reporter, at 10 µM, stronger effect = higher value. In general terms: A reporter such as luciferase makes a cellular process visible.
Test [8] in a line: TLR3 IRF3 reporter activation blockers – cell-based, poly I:C stimulus, luciferase, 10K MLSCN set, primary screen (AID 602277;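 active = inhibition of the reporter signal at or above 50%; inactive = inhibition below 50%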). To be noted: HEK293-TLR3 RL24 IRF3 luciferase reporter, at 10 µM, stronger effect = higher value.

Molecules are shown by their SMILES. Calls of active or inactive are those of the source.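 The calls were made as follows, unless noted: active = fluorescence slope higher than the sample average by over 3 SD (cut at about -0.22 in these data, passing the limit was not always enough); inactive = the rest.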

Sequence of Alpha-2C adrenergic receptor (Homo sapiens) (P18825 whole entry, looked up): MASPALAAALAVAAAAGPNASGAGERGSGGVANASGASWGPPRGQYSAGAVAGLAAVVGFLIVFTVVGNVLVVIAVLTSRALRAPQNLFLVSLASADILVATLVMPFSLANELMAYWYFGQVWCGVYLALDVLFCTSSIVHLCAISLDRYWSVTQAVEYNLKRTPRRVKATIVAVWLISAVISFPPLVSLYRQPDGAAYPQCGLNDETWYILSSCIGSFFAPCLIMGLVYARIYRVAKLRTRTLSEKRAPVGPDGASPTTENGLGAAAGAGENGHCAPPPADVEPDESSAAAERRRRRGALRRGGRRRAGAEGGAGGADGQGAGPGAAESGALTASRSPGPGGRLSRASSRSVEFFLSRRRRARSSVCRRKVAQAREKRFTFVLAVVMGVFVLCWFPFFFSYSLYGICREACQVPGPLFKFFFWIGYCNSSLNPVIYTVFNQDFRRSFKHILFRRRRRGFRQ

Regarding `CC(=O)c1cc(Cl)ccc1OC(=O)c1ccco1`, in test [1], the cell count was 475. In addition, the inhibition in test [1] was 0.5% (inactive); in test [3] it was -48.1% (inactive); in test [7], 18.4% (inactive); in test [8] it was 21% (inactive). The inhibition of aggregation in test [2] was -8.1% (inactive). Also, the nuclei count in test [2] came out at 106%; in test [3] it was 124%. Also, the fluorescence slope in test [4] is -0.475 (inactive). For the same compound, in test [5], the NADPH fluorescence slope was -9e-05 (inactive). The slope in test [6] is 0.00476 (inactive).

As to `CCOC(=O)N1CCN(C(=O)c2ccc3c(SCC(=O)O)c4c(nc3c2)CCCC4)CC1`, the cell count in test [1] was determined as 819. Besides, the inhibition in test [1] is -5.2% (inactive); in test [3], -74.3% (inactive); in test [7], 9.84% (inactive); in test [8], 21.6% (inactive). Besides, the inhibition of aggregation in test [2] is 14.8% (inactive). The figures for the nuclei count in test [2] and in test [3] were 100% and 137%, respectively. The fluorescence slope in test [4] is -0.542 (inactive). In addition, the NADPH fluorescence slope in test [5] is 7.3e-06 (inactive). In test [6], the slope was 0.00656 (inactive).

Turning to `CN(C#N)c1nc(N2CCOCC2)nc(N2CCOCC2)n1`, the cell count in test [1] came out at 424. Moreover, the inhibition was -3.8% (inactive) in test [1], -192% (inactive) in test [3], 16.7% (inactive) in test [7] and 20% (inactive) in test [8]. Besides, the inhibition of aggregation in test [2] was -5.5% (inactive). For the same compound, the nuclei count in test [2] was determined as 104%; in test [3] it was 105%. The fluorescence slope in test [4] was -0.612 (inactive). Also, the NADPH fluorescence slope in test [5] was 6.7e-06 (inactive). Also, the slope in test [6] was 0.00573 (inactive).

Regarding `COc1ccc(N2CC(C(=O)Nc3ccc(F)cc3F)CC2=O)cc1` (stereo not given), in test [1], the cell count is 281. For the same compound, the inhibition was -3.5% (inactive) in test [1], 12% (inactive) in test [3], 14.4% (inactive) in test [7] and 20.8% (inactive) in test [8]. Moreover, the inhibition of aggregation in test [2] is -30.8% (inactive). The figures for the nuclei count in test [2] and in test [3] were 111% and 104%, respectively. In test [4], the fluorescence slope was -0.514 (inactive). The NADPH fluorescence slope in test [5] is -1.3e-05 (inactive). For the same compound, in test [6], the slope was 0.00428 (inactive).

For the compound `COc1ccc(Nc2ncc3c(n2)CC(c2ccc(OC)cc2)CC3=O)cc1` (stereo not given), in test [1], the cell count worked out at 649. For the same compound, the inhibition in test [1] was 6.3% (inactive); in test [3], -5.5% (inactive); in test [7], 5.21% (inactive); in test [8], -19.5% (inactive). In addition, in test [2], the inhibition of aggregation was -7.5% (inactive). The nuclei count in test [2] worked out at 101%; in test [3], 97%. The fluorescence slope in test [4] was -0.298 (inactive). In addition, the NADPH fluorescence slope in test [5] is -3.8e-05 (inactive). In test [6], the slope is 0.0047 (inactive).

Regarding `O=C(CSc1nnc(NC(=O)C2CCC2)s1)NC1CC1`, the cell count in test [1] turned out to be 488. For the same compound, the inhibition in test [1] was 0.8% (inactive); in test [3] it was -90.7% (inactive); in test [7], 0.495% (inactive); in test [8], -3.07% (inactive). In addition, in test [2], the inhibition of aggregation is -8.1% (inactive). In addition, the figures for the nuclei count in test [2] and in test [3] were 66.2% and 106%, respectively. In test [4], the fluorescence slope is -0.313 (inactive). In addition, the NADPH fluorescence slope in test [5] was -4.2e-05 (inactive). The slope in test [6] is 0.00536 (inactive).

With `COc1ccc(S(=O)(=O)Nc2ccccc2OC)cc1C`, in test [1], the cell count stood at 471. Further, the inhibition in test [1] is -3.3% (inactive); in test [3] it was -26.6% (inactive); in test [7], 16.7% (inactive); in test [8] it was 27.5% (inactive). Moreover, the inhibition of aggregation in test [2] is 0.3% (inactive). For the same compound, the nuclei count in test [2] came out at 96.5%; in test [3], 110%. Moreover, the fluorescence slope in test [4] was -0.459 (inactive). Further, the NADPH fluorescence slope in test [5] was 1.9e-05 (inactive). In test [6], the slope was 0.00608 (inactive).

With `O=C(CSc1nnc(-c2ccc(Br)o2)n1Cc1ccccc1)c1ccccc1F`, the cell count in test [1] was 336. Moreover, the inhibition in test [1] is -5.8% (inactive); in test [3], -35.1% (inactive); in test [7], 6.04% (inactive); in test [8], 18.1% (inactive). Besides, the inhibition of aggregation in test [2] was 11.9% (inactive). The nuclei count was determined as 87.1% in test [2] and 96.4% in test [3]. The fluorescence slope in test [4] is -0.391 (inactive). The NADPH fluorescence slope in test [5] was -4.8e-05 (inactive). Moreover, the slope in test [6] is 0.00522 (inactive).

With `COCCNC(=O)C1CCCN(c2ncccn2)C1` (stereo not given), the cell count in test [1] is 648. Further, the inhibition in test [1] is 7.5% (inactive); in test [3] it was 98.1% (active); in test [7] it was 14.2% (inactive); in test [8], 20.8% (inactive). Besides, in test [2], the inhibition of aggregation was 5.6% (inactive). The nuclei count in test [2] stood at 100%; in test [3], 76.1%. The fluorescence slope in test [4] was -0.539 (inactive). Moreover, the NADPH fluorescence slope in test [5] is -6.8e-05 (inactive). Also, the slope in test [6] was 0.00583 (inactive).

With `CNC(=O)c1ccc(N(Cc2ccccc2C)S(C)(=O)=O)cc1`, the cell count in test [1] is 710. Further, the inhibition in test [1] was -2.6% (inactive); in test [3] it was -40.6% (inactive); in test [7], 11.8% (inactive); in test [8] it was 11.4% (inactive). The inhibition of aggregation in test [2] was 0.9% (inactive). Besides, the nuclei count in test [2] was found to be 117%; in test [3] it was 116%. The fluorescence slope in test [4] is -0.636 (inactive). Further, the NADPH fluorescence slope in test [5] is -4.1e-05 (inactive). Also, the slope in test [6] is 0.00383 (inactive).

As a reminder, the inhibition is the drop in the measured response relative to a control, in per cent.
